NOD2-RIPK2 inh = inhibitors of human NOD2-RIPK2 interaction; O43353; 0.38% of 360,000 active; CHO BLA complementation NOD2-RIPK2, CCF4 ratio; inhibition, % at 4.98 µM; in the data active = inhibition above about 21%
Myeloid diff MLP = myeloid differentiation induction; calls only at 10 µM; 1% of 360,000 active; ER-HoxA9 myeloid progenitors, lysozyme-GFP differentiation, flow cytometry;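 active = normalized GFP-positive differentiation at or above the plate's own cutoff, the solvent-only control mean plus 3 SD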;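 note: cells exposed to compound for four days before flow analysis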
TLR9-MyD88 block = inhibitors of human TLR9-MyD88 binding | 0.21% of 340,000 active | CHO BLA complementation TLR9-MyD88, CCF4 FRET ratio | Q9NR96+Q99836 | AID 504734 | inhibition, % at 4.98 µM;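 active = inhibition above the mean over all tested compounds plus 3 SD, cut at about 21% in these data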
Target sequence (Q99836 whole entry, looked up): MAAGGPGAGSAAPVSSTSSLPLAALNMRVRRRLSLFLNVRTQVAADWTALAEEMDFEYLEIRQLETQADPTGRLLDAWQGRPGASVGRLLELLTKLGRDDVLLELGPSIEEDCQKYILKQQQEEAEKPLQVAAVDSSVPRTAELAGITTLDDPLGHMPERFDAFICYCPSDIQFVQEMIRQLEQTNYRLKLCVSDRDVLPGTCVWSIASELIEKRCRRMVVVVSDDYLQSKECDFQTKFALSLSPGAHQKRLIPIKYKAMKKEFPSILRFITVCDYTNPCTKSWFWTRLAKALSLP
Target sequence (Q9NR96 whole entry, looked up): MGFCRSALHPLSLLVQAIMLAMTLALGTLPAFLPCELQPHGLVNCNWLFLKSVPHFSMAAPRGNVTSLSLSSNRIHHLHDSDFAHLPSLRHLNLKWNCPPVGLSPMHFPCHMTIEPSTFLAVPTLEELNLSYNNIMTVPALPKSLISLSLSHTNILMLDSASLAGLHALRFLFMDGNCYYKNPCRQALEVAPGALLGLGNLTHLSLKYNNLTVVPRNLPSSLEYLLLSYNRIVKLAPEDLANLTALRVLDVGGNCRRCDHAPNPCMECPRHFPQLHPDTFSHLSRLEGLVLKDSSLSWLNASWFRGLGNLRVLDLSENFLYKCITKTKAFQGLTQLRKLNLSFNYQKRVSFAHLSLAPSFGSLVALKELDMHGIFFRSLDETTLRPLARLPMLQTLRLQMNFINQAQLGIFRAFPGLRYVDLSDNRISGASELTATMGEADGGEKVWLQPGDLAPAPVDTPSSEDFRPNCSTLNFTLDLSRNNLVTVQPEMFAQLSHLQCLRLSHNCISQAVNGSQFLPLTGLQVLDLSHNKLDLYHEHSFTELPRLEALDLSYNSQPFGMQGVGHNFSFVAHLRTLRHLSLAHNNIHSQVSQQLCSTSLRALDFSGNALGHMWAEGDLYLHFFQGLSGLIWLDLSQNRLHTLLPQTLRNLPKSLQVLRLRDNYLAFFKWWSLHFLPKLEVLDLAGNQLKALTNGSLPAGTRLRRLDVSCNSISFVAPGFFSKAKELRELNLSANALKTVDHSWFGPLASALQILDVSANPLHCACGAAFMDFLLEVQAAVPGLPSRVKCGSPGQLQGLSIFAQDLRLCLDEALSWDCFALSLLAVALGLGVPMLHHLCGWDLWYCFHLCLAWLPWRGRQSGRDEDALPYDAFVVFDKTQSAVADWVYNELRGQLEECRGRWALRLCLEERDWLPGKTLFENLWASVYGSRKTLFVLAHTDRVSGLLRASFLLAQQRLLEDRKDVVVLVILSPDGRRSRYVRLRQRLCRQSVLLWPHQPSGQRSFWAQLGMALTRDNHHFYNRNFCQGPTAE
TLR4-MyD88 BLA = TLR4-MyD88 interaction inhibition in cells. O00206+Q99836. HeLa CL3-4 TLR4/MyD88 BLA complementation, FRET ratio. inhibition, % at 8.4 µM. 0.18% of 200,000 active. AID 861; in the data active = inhibition above about 25%
Large screens that a line does not name were inactive. Compounds with a hit are over-represented: about 1.5% of the library has one in this group of screens.

Cc1ccc(C)c(S(=O)(=O)N2CCN(C(=O)Cc3ccccc3)CC2)c1	none (no result: TLR4-MyD88 BLA)
CCOC(=O)c1ccc(S(=O)(=O)N2CCC(C(=O)OCC)CC2)cc1	none
O=C(CN(C(=O)Cn1nnc(-c2ccccc2F)n1)c1cccc2c1CCCC2)NCc1ccccc1	Myeloid diff MLP active
O=C1C(Br)=C(c2ccccc2)C(c2ccccc2)=C1c1ccccc1	Myeloid diff MLP inconclusive (no result: TLR4-MyD88 BLA)
CCN1C(=O)[C@H]2[C@@H](c3ccc(C(F)(F)F)cc3)N[C@]3(CCCN(Cc4ccco4)C3=O)[C@H]2C1=O	none (no result: TLR4-MyD88 BLA)
COc1cccc(C(=O)NNC(=O)Cc2ccc([N+](=O)[O-])cc2)c1	none
CC(C)=CCC[C@H](C)C[C@@H]1Cc2[nH]c(=S)[nH]c(=O)c2[C@@H](c2ccc(F)cc2)O1	none (no result: TLR9-MyD88 block, TLR4-MyD88 BLA)
O=C(COc1ccc(CNC[C@H]2O[C@@H](n3ccc(=O)[nH]c3=O)[C@H](O)[C@@H]2O)cc1)Nc1ccccn1	none (no result: TLR9-MyD88 block, TLR4-MyD88 BLA)
Oc1ccccc1CC=NC1CCCCC1	Myeloid diff MLP active (no result: TLR4-MyD88 BLA)
C=CCN1C(=O)/C(=C\C=C2\N(C)c3ccccc3C2(C)C)SC1=S	Myeloid diff MLP active
CCOC(=O)N1CCN(C(C(=O)NC2CCCC2)C(C)C)CC1 (stereo not given)	none (no result: TLR9-MyD88 block, TLR4-MyD88 BLA)
Cc1cc(O)c2c(c1O)C(=O)[C@]13C(=C2O)C(=O)[C@@H]2[C@@H](O)[C@H]1[C@@H]1[C@H](O)[C@H]3C(=O)C3=C(O)c4c(O)cc(C)c(O)c4C(=O)[C@]312	Myeloid diff MLP active (no result: TLR4-MyD88 BLA)
NNC(=O)c1ccc(Cn2cc(Br)c(N)n2)cc1	Myeloid diff MLP active (no result: TLR4-MyD88 BLA)
COCCn1c(SCC(=O)Nc2ccc3c(c2)OCCO3)nc2c(c1=O)SC(C)C2 (stereo not given)	Myeloid diff MLP active
CC1=C(C(=O)N2CCCCCC2)CC(CC(=O)NC2CC2)C(=O)N1Cc1ccccc1 (stereo not given)	none (no result: TLR9-MyD88 block, TLR4-MyD88 BLA)
CCCCN1C(=O)/C(=C/C=C2\Oc3ccccc3N2CC)SC1=S	Myeloid diff MLP active
Cc1ccc(S(=O)(=O)Nc2c(O)c3ccccc3oc2=O)cc1	none (no result: TLR4-MyD88 BLA)
O=c1cc(-c2ccccc2[N+](=O)[O-])oc2ccccc12	Myeloid diff MLP active
O=C(Nc1ccncc1)c1cccc(S(=O)(=O)N2CCc3ccccc32)c1	Myeloid diff MLP active (no result: TLR4-MyD88 BLA)
CCOC(=O)[C@H]1[C@H]2COc3ccccc3[C@@H]2N2C(=O)c3cc(F)c(F)cc3NC(=O)[C@@]12C	none (no result: TLR4-MyD88 BLA)
Cc1nn(C(=O)c2nn(C)cc2[N+](=O)[O-])c(C)c1Br	none
CC(C)=C[C@H]1C[C@H](C)[C@H]2CC[C@H](C)c3c(O[C@@H]4O[C@@H](C)[C@@H](O)[C@@H](O)[C@@H]4O)c(O)c(C)c1c32	none (no result: TLR9-MyD88 block, TLR4-MyD88 BLA)
Cc1ccc(C)c2nc3sc(C(=O)N4CCCc5ccccc54)c(N)c3cc12	Myeloid diff MLP active
O=S(=O)(NCC1CC1)c1cccc(S(=O)(=O)N2CCCC2)c1	Myeloid diff MLP active
CCCN1C(=O)/C(=C2/C=Cc3ccccc3N2CC)SC1=S	Myeloid diff MLP active
CC(C)C(=O)NC(=S)/C=C1/N(C)c2ccccc2C1(C)C	Myeloid diff MLP active
Cc1noc(C)c1COc1ccccc1C(=O)N1CCN(S(=O)(=O)c2ccc(C(C)C)cc2)CC1	none (no result: TLR4-MyD88 BLA)
CC(C)NC(=O)CN1CCN(C(c2cc3ccccc3o2)c2nnnn2C(C)(C)C)CC1 (stereo not given)	none (no result: TLR9-MyD88 block, TLR4-MyD88 BLA)
CC(C)c1ccc(CN2CCC2(C)C(=O)Nc2cnc3ccccc3c2)cc1 (stereo not given)	none (no result: TLR9-MyD88 block, TLR4-MyD88 BLA)
N#C/C(=C\c1ccc(N2CCCCC2)o1)C(=O)Nc1cccc(Br)c1	Myeloid diff MLP active
CC(C)(C)c1ccc(S(=O)(=O)N2CC(C(=O)O)Oc3ccc(Cl)cc32)cc1 (stereo not given)	none (no result: TLR4-MyD88 BLA)
CCOc1ccc(C(=O)CCC(=O)Nc2ccc(C)c(S(=O)(=O)N3CCCCC3)c2)cc1	none (no result: TLR4-MyD88 BLA)
Cc1cc(C)nc(SC2=CS(=O)(=O)c3ccccc32)n1	Myeloid diff MLP active
CCn1c2ccccc2c2cc(NC(=O)N3CCCCC3)ccc21	none (no result: TLR4-MyD88 BLA)
COc1ccc(N2CCN(C(=O)COC(=O)c3ccco3)CC2)cc1	Myeloid diff MLP active (no result: TLR4-MyD88 BLA)
c1ccc(Cn2ncc3c(N4CCCCC4)ncnc32)cc1	none
CCCCNC(=O)C(NC(=O)c1cccnc1OC)C(=O)c1ccccc1 (stereo not given)	none (no result: TLR9-MyD88 block, TLR4-MyD88 BLA)
O=C(CCc1ccccc1)Nc1ccc(NS(=O)(=O)c2ccccc2)cc1	none (no result: TLR4-MyD88 BLA)
CC1(c2ccccc2)NC(=O)N(CC(=O)Nc2ccc(Cl)c(S(=O)(=O)N3CCCCC3)c2)C1=O (stereo not given)	Myeloid diff MLP active (no result: TLR4-MyD88 BLA)
CCCc1nc2nc(C)c(NS(=O)(=O)c3ccc(C)c(C)c3)c(=O)n2[nH]1	none (no result: TLR4-MyD88 BLA)
O=C(COc1ccccc1C(=O)O)Nc1ccc(SC(F)F)cc1	TLR4-MyD88 BLA 25.0
COC(=O)Cc1ccc(NC(=S)NC2CC2)cc1	Myeloid diff MLP active (no result: TLR4-MyD88 BLA)
CCOC(=O)c1cnc2c(C)cccc2c1NCc1ccco1	Myeloid diff MLP active
CCCN1CCc2c(sc3nc(SCC)n(-c4ccccc4)c(=O)c23)C1	Myeloid diff MLP active (no result: TLR4-MyD88 BLA)
COc1ccc(Oc2c(OC)cc(NCc3ccc(CN)cc3)c3ncccc23)cc1	Myeloid diff MLP active (no result: TLR4-MyD88 BLA)
Cc1ccc(C)c(NC(=O)COC(=O)CCC(=O)c2cccs2)c1	Myeloid diff MLP active
CCCNC(=O)C1(C)CCCN(C(=O)CN2C(=O)c3ccccc3C2=O)C1 (stereo not given)	none (no result: TLR9-MyD88 block, TLR4-MyD88 BLA)
COc1ccc(CCn2ccc(O)c(Cc3ccc(Cl)cc3)c2=O)cc1OC	Myeloid diff MLP active
CCOC(=O)[C@]12CCC=C1N(Cc1cccc3ccccc13)C(=O)[C@H](CC(=O)NCCCOC)C2	none (no result: TLR9-MyD88 block, TLR4-MyD88 BLA)
O=C1C(C2=C(O)c3ccccc3C2=O)=Nc2ccccc21	Myeloid diff MLP active
CCN(C(=O)CSc1nnc2ccccn12)c1c(N)n(Cc2ccccc2)c(=O)[nH]c1=O	none
Cc1ccc(C(=O)NCc2ccco2)o1	Myeloid diff MLP active (no result: TLR4-MyD88 BLA)
CC(=O)Nc1ccc(S(=O)(=O)N(CC(=O)NCC2CCCO2)Cc2ccccc2Cl)cc1 (stereo not given)	none (no result: TLR4-MyD88 BLA)
O=c1c(N=Nc2ccc(O)cc2)c(-c2ccccc2)[nH]n1-c1ccc([N+](=O)[O-])cc1	Myeloid diff MLP active
COCCOC(=O)N1CCCCC1c1cc(C(=O)Nc2cccc3c2CCCC3)no1 (stereo not given)	none (no result: TLR9-MyD88 block, TLR4-MyD88 BLA)
Cc1cc(N)ccc1-n1nc2ccccc2n1	Myeloid diff MLP active (no result: TLR4-MyD88 BLA)
Cn1nc(-c2ccccc2)c(CSc2ccccc2Cl)c1Cl	Myeloid diff MLP active
CN(C)c1ccc(NC(=O)c2cccc([N+](=O)[O-])c2)c2ccccc12	Myeloid diff MLP active (no result: TLR4-MyD88 BLA)
COC(=O)Cc1ccc(NC(=S)NCCO)cc1	none (no result: TLR4-MyD88 BLA)
CCOC(=O)[C@]12CCC=C1N(Cc1ccccc1)C(=O)[C@H](CC(=O)NCc1cccs1)C2	none (no result: TLR9-MyD88 block, TLR4-MyD88 BLA)
CCOC(=O)[C@H]1[C@H]2COc3ccccc3[C@@H]2N2C(=O)CNC(=O)[C@@]12C	Myeloid diff MLP active (no result: TLR4-MyD88 BLA)
CCOC(=O)[C@]12CCCC=C1N(CCc1ccc(OC)c(OC)c1)C(=O)[C@H](CC(=O)N1CCCC1)C2	none (no result: TLR9-MyD88 block, TLR4-MyD88 BLA)
CC(C)(C)NC(=O)C(c1cc2ccccc2o1)n1c(=O)c(-c2ccco2)nc2ccccc21 (stereo not given)	none (no result: TLR9-MyD88 block, TLR4-MyD88 BLA)
CN1/C(=C\C(=O)C(F)F)C(C)(C)c2ccccc21	none
